The record followed here is PubChem BioAssay AID488969 (Vanderbilt High Throughput Screening Facility, 2010).

Each structure is given as a SMILES string. In all, about 110,000 compounds were measured (“z-score”: median about -0.1, highest 2% from about 2 on). The sample as a whole holds a higher share of the highest values than the screen did. The source made the active and inactive calls.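 The calls were made as follows: active = z-score in the third read window above 3 or below -3; inactive = the rest.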

In this assay the target is Metabotropic glutamate receptor 8 (Rattus norvegicus) (UniProt P70579). In words: rat mGluR8 modulators via GIRK flux, primary screen, cell-based, thallium flux, HTS (AID 488969). The note with it: HEK293 rat mGluR8, GIRK (G protein-gated inwardly rectifying potassium channel) thallium flux, FluoZin2; at 10 µM; stronger effect = higher value; submaximal glutamate (EC20) added with thallium.
Metabotropic glutamate receptor 8 (Rattus norvegicus), sequence (P70579 whole entry, looked up): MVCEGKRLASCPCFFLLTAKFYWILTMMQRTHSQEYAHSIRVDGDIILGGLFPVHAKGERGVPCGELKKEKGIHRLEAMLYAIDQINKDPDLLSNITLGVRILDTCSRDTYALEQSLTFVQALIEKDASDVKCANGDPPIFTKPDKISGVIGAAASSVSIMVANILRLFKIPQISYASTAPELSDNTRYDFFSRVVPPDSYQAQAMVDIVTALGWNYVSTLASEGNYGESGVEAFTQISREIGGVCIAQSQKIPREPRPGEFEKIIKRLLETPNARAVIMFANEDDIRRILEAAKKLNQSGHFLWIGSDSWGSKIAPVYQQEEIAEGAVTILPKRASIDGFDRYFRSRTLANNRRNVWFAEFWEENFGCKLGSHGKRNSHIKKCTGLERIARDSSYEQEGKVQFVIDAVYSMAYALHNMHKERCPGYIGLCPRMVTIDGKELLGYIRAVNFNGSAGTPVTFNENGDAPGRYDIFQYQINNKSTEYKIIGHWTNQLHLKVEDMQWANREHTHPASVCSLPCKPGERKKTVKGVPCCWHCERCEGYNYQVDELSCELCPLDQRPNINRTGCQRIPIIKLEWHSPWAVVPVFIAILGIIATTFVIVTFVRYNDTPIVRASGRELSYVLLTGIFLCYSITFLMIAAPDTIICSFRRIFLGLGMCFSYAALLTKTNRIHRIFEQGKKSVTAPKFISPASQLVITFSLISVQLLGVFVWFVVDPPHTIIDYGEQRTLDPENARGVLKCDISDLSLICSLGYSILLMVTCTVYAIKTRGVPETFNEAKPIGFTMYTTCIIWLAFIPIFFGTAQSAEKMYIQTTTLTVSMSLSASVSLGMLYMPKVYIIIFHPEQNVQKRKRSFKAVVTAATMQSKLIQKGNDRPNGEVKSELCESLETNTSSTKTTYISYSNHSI
For `CCOc1cc2c(cc1C(C)(C)C)NC(=O)CS2`, the z-score was -0.538.

`Fc1ccc(NC(=S)N2CCCCC2)cc1` yielded a z-score of 0.208.

With `CCc1cc(C(=O)N=Nc2c(O)[nH]c3ccc([N+](=O)[O-])cc23)c2ccccc2n1`, the z-score was -0.481.

With `CCc1nc(C)cn1S(=O)(=O)c1cc(Br)c(C)cc1OC`, the z-score was determined as -0.193.

In turn, `N#Cc1ccc(C(=O)Nc2nnc(-c3ccccn3)o2)cc1` returned a z-score of -0.232.

Compound `O=C(NC(=S)N1CCOCC1)C12CCC3CC(CC(C3)C1)C2` gave a z-score of 0.411.

`Cc1ccc(S(=O)(=O)CC(=O)c2ccc(C)c([N+](=O)[O-])c2)cc1`: the z-score is -0.799.

The compound `O=C1c2cccc3c(N4CCCCC4)ccc(c23)C(=O)N1CCO` displayed a z-score of -0.897.

`O=C(Nc1ccc(Cl)cc1)NC1CCCCC1` showed a z-score of 0.269.

`O=C(C1CCCCC1)N1CCCC(c2nc3c(nnn3Cc3ccccc3)c(=O)[nH]2)C1` (stereo not given) registered a z-score of 2.1.

`COc1ccc(CC(=O)NCc2ccco2)cc1OC`: the z-score is -0.0499.

With `CC1=C/C(=N\NC(=O)c2ccccc2)CC1`, the z-score amounted to -0.0871.

For `Cc1cccc(Nc2n[nH]c(C)c2[N+](=O)[O-])c1`, the z-score amounted to 0.073.

`CCOC(=O)c1c(-c2ccc(C)o2)csc1NC(=O)COC(=O)c1cccs1` came in with a z-score of 0.191.

Regarding `CC(=O)C1=C(c2ccccc2)NC(=S)NC1c1cc(Cl)c(OC(C)C)c(Cl)c1` (stereo not given), the z-score was 0.616.

`CN(C)c1ccnc(-n2cccc2/C=N/OCc2cccc(F)c2)c1C#N`: the z-score was -0.0405.

`COCCNC(=O)c1cc(-c2ccc3c(c2)OCO3)on1` came in with a z-score of 0.152.

Compound `CC(C)(C)C(=O)NC(=S)NCc1ccccc1` returned a z-score of -0.201.

On to `O=C(O)C1C2C=CC(C2)C1C(=O)NCCc1ccccc1` (stereo not given), for which the z-score was determined as -0.122.

Consider `c1cc(-c2nnc3n2CCCCC3)ccn1`, for which the z-score was 0.91.

With `Cc1csc(NC(=O)C2CCCC2)n1`, the z-score is 0.0786.

`CN(C)CCNc1oc(COc2ccc(-c3ccccc3)cc2)nc1C#N` registered a z-score of 2.06.

As for `CCCCN(CCCNC(=O)C1CCN(S(=O)(=O)N2CCOCC2)CC1)Cc1ccccc1`, the z-score was determined as 2.95.

For the compound `Cc1nc2ccccn2c1C(=O)N/N=C/c1ccc2c(c1)OCO2`, the z-score is 0.65.

As to `Clc1ccccc1CN1CCC(Cc2ccccc2)CC1`, the z-score was -0.0513.

The compound `CC(=O)N(c1nc(CCl)cs1)c1c(C)cc(C)cc1C` had a z-score of 1.43.

The compound `N/C(=N\OC(=O)Cc1ccccc1)c1ccc(Br)cc1` registered a z-score of 2.92.

Compound `O=C(NC(=S)Nc1ccccc1N1CCCCC1)c1ccc(-c2cccc([N+](=O)[O-])c2)o1` returned a z-score of 0.681.

Compound `CCOC(=O)c1c(N)sc(C(O)(C(F)(F)F)C(F)(F)F)c1-c1ccc(OC)cc1OC` showed a z-score of -1.15.

In the case of `COc1cccc2cc(C(=O)N3CCN(c4ncccn4)CC3)c(=O)oc12`, the z-score is -0.344.

With `N#Cc1nc(COc2cccc(Cl)c2)oc1N1CCCC1`, the z-score amounted to -0.382.

In the case of `Cc1nn2c([nH]c(=O)c3ccccc32)c1C=O`, the z-score is 0.184.

For `COc1ccccc1N1CCN(Cc2cc(Br)c(O)c3ncccc23)CC1`, the z-score is 3.32 (active).

Take `Cc1ccc(-c2cc(C(=O)Nc3cnn(C(C)C)c3)no2)cc1`: the z-score came to 0.74.

For the compound `CCOC1CC(C)(C)NC(=S)N1` (stereo not given), the z-score worked out at -0.234.

Compound `Cc1ccc(Cn2c(NCCc3ccccc3)nc3c2c(=O)n(C)c(=O)n3C)cc1` had a z-score of -0.251.

With `O=C(CCNc1ccccc1)c1cccc([N+](=O)[O-])c1`, the z-score worked out at -0.134.

In the case of `O=C(Nc1ccccc1)C(Cc1cccs1)c1nn[nH]n1` (stereo not given), the z-score is 0.0119.

`Brc1ccc(NCc2cccc3ccccc23)nc1` came in with a z-score of -0.475.

Compound `CC1(C)CC(=O)C2=C(C1)Nc1cc3c(cc1C2c1ccc2c(c1)OCO2)OCO3` (stereo not given) returned a z-score of -0.639.

`Cn1c(N2CCN(C(=O)NC34CC5CC(CC(C5)C3)C4)CC2)nc2ccccc21` had a z-score of -0.317.

The compound `COc1cccc(N(CC(=O)N/N=C(\C)c2cccs2)S(C)(=O)=O)c1` showed a z-score of -0.154.

Take `Cc1ccc(NC(=S)NNc2ncc(C(F)(F)F)cc2Cl)cc1`: the z-score worked out at 2.19.

`O=C(CSc1nc2c(sc3ccccc32)c(=O)n1Cc1ccccc1)NCC1CCCO1` (stereo not given) returned a z-score of 0.199.

For the compound `CCOC(=O)N1CCC(NC(=O)c2cnn3c2NC(c2ccco2)CC3C(F)(F)F)CC1` (stereo not given), the z-score was 4.33 (active).

On to `COc1ccc(-c2nnn(CC(=O)N(C3CCCCC3)C(C)C(=O)NC3CCCC3)n2)cc1OC` (stereo not given), for which the z-score is 1.3.

On to `N#C/C(=C(/O)COC(=O)Cc1c[nH]c2ccccc12)c1nc2ccccc2[nH]1`, for which the z-score was -0.819.

Compound `O=C(NCC1CCCO1)C(c1ccc(F)cc1)N(Cc1ccc(F)cc1)C(=O)Cn1nnc(-c2cccs2)n1` (stereo not given) yielded a z-score of 2.46.

`Cc1noc(C)c1S(=O)(=O)N1CCCC(C(=O)N2CCC(C)CC2)C1` (stereo not given) had a z-score of 1.01.

For `O=C1Nc2ccccc2/C1=C\c1cccn1-c1ccc(OC(F)(F)F)cc1`, the z-score is 2.45.

In turn, `COC(=O)C1=C(C)NC(=O)NC1c1ccccc1` (stereo not given) displayed a z-score of -0.341.

`CC(=O)c1cccc(S(=O)(=O)NCC2CCCCC2)c1` returned a z-score of 0.0227.

Take `Cc1ccc(-c2[nH]n3c(=O)c4c(nc3c2C)CCCC4)cc1`: the z-score was 11 (active).

`CCNC(=S)Nc1ccc(Oc2ccccc2)cc1` registered a z-score of 0.818.

In turn, `COc1ccc(NC(=S)Nc2ccc(S(=O)(=O)N3CCOCC3)cc2)c(OC)c1` returned a z-score of 0.108.

The compound `Cc1cccc(NCc2ccccc2O)c1C` displayed a z-score of 0.825.

Take `COCCn1c(SCC(=O)NCc2ccco2)nc2cccnc21`: the z-score was 0.0661.

In the case of `Cc1c(C(N)=O)sc2ncn(CC(=O)OC(C)C)c(=O)c12`, the z-score was 0.619.

Consider `Cc1ccc2c(CC(=O)NNC(=O)c3ccccc3)coc2c1`, for which the z-score was -0.29.

Compound `CCc1ccc2c(c1)c1nnc(NN)nc1n2CC` gave a z-score of -0.278.

`CCOC(=O)c1c(-c2ccccc2)oc2ccc(O)c(CN3CCCC3)c12` gave a z-score of 1.41.

Compound `C/C(=N\NC(=O)c1cc2c(s1)CCC(C)C2)c1ccncc1` (stereo not given) had a z-score of -0.506.

With `CC(=O)Nc1ccc(Oc2cnccn2)cc1`, the z-score was -0.0949.

For `Cc1ccc(C)c(OCC(=O)NCCN(C)C)c1`, the z-score worked out at 0.356.

Consider `CCOCCn1c(=NC(=O)c2cc(Cl)sc2Cl)sc2cc(S(N)(=O)=O)ccc21`, for which the z-score was -0.0217.

In turn, `Cc1c2ccccc2nc2c(F)c(NCCO)c(F)c(F)c12` gave a z-score of -0.746.

Turning to `Cc1ccc(-n2[nH]c(C)c(C=Nc3ccc(S(=O)(=O)Nc4nc(C)cc(C)n4)cc3)c2=O)c(C)c1`, the z-score was -0.0925.

Consider `CC(NS(=O)(=O)c1ccc(Cl)cc1)C(=O)NCc1ccco1` (stereo not given), for which the z-score stood at 0.0263.

On to `Cc1cccc(N/C=C/c2onc(C)c2[N+](=O)[O-])c1`, for which the z-score was 1.43.

In the case of `CC(C)(C)NCCCCOc1ccc(F)cc1`, the z-score was 2.98.

Turning to `Cc1cc2ccccc2c(=O)n1CC(=O)NCC1COc2ccccc2O1` (stereo not given), the z-score was 0.0188.

Take `Cc1cccc(OCCn2c(=O)sc3ccccc32)c1`: the z-score is -0.343.

Regarding `CCC(=O)Nc1ccc(NC(=O)c2cccc(OC)c2)nc1`, the z-score was determined as 0.209.

For the compound `CCOC(=O)C1=C(C)NC(C)=C(C(=O)OCC)C1c1ccc(O)cc1`, the z-score was found to be -0.238.

The compound `CC(C)OC(=O)n1c(=S)oc2ccccc21` came in with a z-score of -0.00387.

`COCCCNCC1C(Oc2ccc(Cl)cc2)C(=O)N1c1ccccc1C` (stereo not given) gave a z-score of 0.258.

Compound `O=C(CSc1ncn(-c2ccccc2)n1)Nc1ccc(Br)cn1` displayed a z-score of -0.314.

Consider `O=C(NNC(=S)Nc1ccc(F)cc1)c1ccccc1OC(F)F`, for which the z-score is -0.00644.

Consider `COc1cc(SC#N)ccc1N=Cc1c(C)[nH]n(-c2ccc(C)cc2)c1=O`, for which the z-score was 0.469.

Consider `CCN(CC)C(=O)C1CC(=O)OC12CCCCC2` (stereo not given), for which the z-score is -0.477.

With `CCn1nc([N+](=O)[O-])c(C(C#N)c2nc3cc(C(F)(F)F)ccc3s2)c(Cl)c1=O` (stereo not given), the z-score was 2.97.

For `O=C(NC(=S)Nc1cc([N+](=O)[O-])ccc1Cl)c1ccccc1`, the z-score is 12.9 (active).

As to `O=C(COC(=O)Cn1cnc2ccccc2c1=O)Nc1ccccc1Sc1ccc(Cl)cc1`, the z-score is 0.148.

On to `CC(=O)NC(CC(=O)Nc1cccc(S(=O)(=O)N2CCCCC2)c1)c1ccccc1` (stereo not given), for which the z-score was 0.132.

On to `CC(NC(=O)c1ccccc1)C(=O)NC1=NCCS1` (stereo not given), for which the z-score was 0.0634.

As to `CCOc1ccc(NC(=O)CN2CCN(CC(=O)Nc3ccc(F)c(F)c3)CC2)cc1`, the z-score stood at -0.0841.

In turn, `COCCNC(=O)c1ccccc1-c1nc(-c2ccccc2OC)no1` yielded a z-score of 0.0674.

`Cc1cccc(-n2ncc3c(NCc4cccs4)ncnc32)c1` registered a z-score of -0.705.

Take `CCc1cccc(OCC(=O)Nc2ccc(S(=O)(=O)Nc3onc(C)c3C)cc2)c1`: the z-score is -0.0589.

Compound `CCOC(=O)c1c(CN2CCOCC2)n(-c2ccccc2)c2cc(Br)c(O)c(CN(C)C)c12` came in with a z-score of -0.781.

`CC12C(=O)N(c3cccc4cccnc34)C(=O)C1C1C=CC2C1` (stereo not given) yielded a z-score of 0.818.

Compound `O=c1cc(CO)occ1OCc1cccc(C(F)(F)F)c1` yielded a z-score of 0.0103.

With `O=C(Nc1nnc(-c2ccc3c(c2)CCCC3)o1)c1ccccc1`, the z-score is 15.5 (active).

With `CCOC(=O)Cn1c(=O)oc2cc(S(=O)(=O)NCCCc3ccccc3)ccc21`, the z-score is 3.36 (active).

In the case of `Cc1cc(NC(=O)CSc2nnc(-c3cccs3)n2N)no1`, the z-score was -0.647.

For the compound `C=CCn1c(SCC(=O)Nc2sccc2C(N)=O)nc2sc(CC)cc2c1=O`, the z-score was -1.15.

For `COc1ccc(C(=O)NCCC2=CCCCC2)cc1OC`, the z-score is -0.214.

Turning to `CCOCCCNc1nc2ccccc2[nH]1`, the z-score amounted to -0.0367.

Take `CCOC(=O)CSC1=C(C#N)C(=O)NC(c2ccc(OC)c(OC)c2)S1` (stereo not given): the z-score was 6.39 (active).

For the compound `CC1CCCC(NC(=S)Nc2ccc(SC(F)F)cc2)C1C` (stereo not given), the z-score was 4.36 (active).

For `COc1ccc(NC(=O)C(=O)NNC(=O)c2cccs2)c(OC)c1`, the z-score was 5.95 (active).

For the compound `S=c1[nH]nc(-c2ccc(Br)o2)n1Cc1ccccc1`, the z-score was 3.42 (active).

`COc1ccc(O)c(/C=N\NC(=O)CCn2nnc3ccccc32)c1` returned a z-score of -0.125.

On to `CCCCn1nnc(NC(=S)NC(=O)c2ccc(-c3cccc(Cl)c3Cl)o2)n1`, for which the z-score was 4.59 (active).

`CCc1ccc(S(=O)(=O)c2n[nH]n3c2nc(=O)c2ccccc23)cc1`: the z-score is 0.475.

Compound `Cn1c(C(C(=O)NCC2CCCO2)N(C(=O)Cn2nnc3ccccc32)C2CCCCC2)nc2ccccc21` (stereo not given) displayed a z-score of -0.0111.

With `Cc1ccc2c(Cl)cc(Cl)c(OCC(=O)Nc3cc(C)on3)c2n1`, the z-score was found to be 0.0628.

For `O=C(Nc1nnc(SCc2ccc(F)cc2)s1)C1CC(=O)N(c2ccc3c(c2)OCCO3)C1` (stereo not given), the z-score was 3.68 (active).

Compound `CC(=O)C(/C=N/c1cc(-c2ccc(C)cc2)nn1-c1ccccc1)=C(\C)O` displayed a z-score of -0.251.

As for `CCc1nc(SCC(=O)Nc2cc(C)on2)c2c(C)c(C)sc2n1`, the z-score was -0.346.

In turn, `COC(=O)c1sc(Nc2ccccc2)nc1C` returned a z-score of -0.75.

Take `CCCCCCCCCn1c2c(c(=N)c3c1CCC3)CCC2`: the z-score was 4.64 (active).

For `CCn1c(=S)[nH]c2cc(C(=O)OC)ccc2c1=O`, the z-score was 7.77 (active).

For the compound `COc1cc(OC)cc(-c2nnc(Nc3nc4c(F)cccc4s3)o2)c1`, the z-score was 9.94 (active).

In turn, `O=C(NCCN1CCOCC1)c1cc(Sc2ccccc2Cl)nc2ccccc12` registered a z-score of -1.39.
